Data as given in PubChem BioAssay (NCATS).
Records with an inconclusive call do not appear. The source made the active and inactive calls. The call rests on the fitted dose curve; in most records, active means well fitted inhibition curve with a large enough effect; inconclusive means small, poorly fitted or top-dose-only effect; inactive means flat fitted curve, though single readings scatter.

test system: TAB113; assay: qHTS profiling for inhibitors of Plasmodium falciparum proliferation (AID 504749); further: nearly all actives have a fitted effect of over 60% in size;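 on activity, negative = inhibition: 0% = DMSO vehicle and full inhibition = artemisinin control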; settings: P. falciparum in erythrocytes, SYBR Green DNA, 72 h; series mostly up to 12.8 µM; activity, negative = inhibition: at the top concentration
Method in brief: (§1)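 Readout was DNA-dye fluorescence from lysed cultures, ex 485/em 535 nm. Parasitized red cells had grown 72 h with compound; data scaled between 0.29 uM artemisinin and DMSO wells and corrected using vehicle-only plates.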
Potency means the concentration at half of the fitted maximal effect.

Structure (SMILES) | activity, negative = inhibition | Potency
CCO[C@H]1O[C@@H]([C@H](COCc2ccccc2)OCc2ccccc2)[C@@H](OCc2ccccc2)[C@H]1O | -9.16% (inactive) | –
COc1cc(N[C@@H](C)CCCN)c2ncccc2c1 | – | 1410 nM (active)
C=Cc1c(C)c2cc3nc(cc4[nH]c(cc5nc(cc1[nH]2)C(C)=C5CCC(=O)O)c(CCC(=O)OC)c4C)[C@@]1(C)C3=CC=C(C(=O)OC)[C@H]1C(=O)OC (tested in a mixture with another compound) | – | 1780 nM (active)
O=C(OC[C@@H](O)CO)c1ccccc1Nc1ccnc2cc(Cl)ccc12 | -12.1% (inactive) | –
CO[C@]1(NC(=O)[C@H](C(=O)O)c2ccc(O)cc2)C(=O)N2C(C(=O)O)=C(CSc3nnnn3C)CO[C@H]21 | -0.56% (inactive) | –
COc1ccc2c(c1)N(C[C@@H](C)CN(C)C)c1ccccc1S2 | -12.1% (inactive) | –
CCC(=O)[C@@]1(C)[C@H](C)C[C@@H]2[C@@H]3CCC4=CC(=O)C=C[C@@]4(C)[C@H]3[C@H](O)C[C@]21C | 3.21% (inactive) | –
CC=C(/C(=C/C)c1ccc(O)cc1)c1ccc(O)cc1 | 3.33% (inactive) | –
CC1(C)S[C@@H]2[C@H](NC(=O)[C@@H](N)c3ccccc3)C(=O)N2[C@H]1C(=O)O[C@H]1OC(=O)c2ccccc21 | 1.79% (inactive) | –

test system: TAB165; assay: as above; settings: P. falciparum in erythrocytes, SYBR Green DNA, 72 h; series mostly up to 12.8 µM; activity, negative = inhibition: at the top concentration
Method in brief: as §1

Structure (SMILES) | Potency | activity, negative = inhibition
COc1cc(N[C@@H](C)CCCN)c2ncccc2c1 | 891 nM (active) | –
C=Cc1c(C)c2cc3nc(cc4[nH]c(cc5nc(cc1[nH]2)C(C)=C5CCC(=O)O)c(CCC(=O)OC)c4C)[C@@]1(C)C3=CC=C(C(=O)OC)[C@H]1C(=O)OC (tested in a mixture with another compound) | 6310 nM (active) | –
O=C(OC[C@@H](O)CO)c1ccccc1Nc1ccnc2cc(Cl)ccc12 | – | -19% (inactive)
CO[C@]1(NC(=O)[C@H](C(=O)O)c2ccc(O)cc2)C(=O)N2C(C(=O)O)=C(CSc3nnnn3C)CO[C@H]21 | – | 1.67% (inactive)
COc1ccc2c(c1)N(C[C@@H](C)CN(C)C)c1ccccc1S2 | – | -22.3% (inactive)
CCC(=O)[C@@]1(C)[C@H](C)C[C@@H]2[C@@H]3CCC4=CC(=O)C=C[C@@]4(C)[C@H]3[C@H](O)C[C@]21C | – | -8.14% (inactive)
COC(=O)[C@@H]1[C@@H]2C[C@H]3c4[nH]c5cc(OC)ccc5c4CCN3C[C@@H]2C[C@H](OC(=O)/C=C\c2cc(OC)c(OC)c(OC)c2)[C@H]1OC | 3160 nM (active) | –
CC=C(/C(=C/C)c1ccc(O)cc1)c1ccc(O)cc1 | – | -1.86% (inactive)
CC1(C)S[C@@H]2[C@H](NC(=O)[C@@H](N)c3ccccc3)C(=O)N2[C@H]1C(=O)O[C@H]1OC(=O)c2ccccc21 | – | 11.3% (inactive)
